The nature of experiment [1]: OV-KATE Cancer Cell Toxicity qHTS against the NCATS CANVASS Library (AID 1347345). Further: potency means the concentration at half of the fitted maximal effect. The method, boiled down:
(§1)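 In this cytotoxicity screen, 1000 cells per well rested 4 hours, then received compound (11 concentrations) for a 72-hour incubation; an ATP-dependent luminescent signal (CellTiter-Glo) was the endpoint.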

Experiment [2] is described as follows: HPAF-II Cancer Cell Toxicity qHTS against the NCATS CANVASS Library (AID 1347346). Further: nearly all actives have a fitted effect of over 55% in size. Further: potency means the concentration at half of the fitted maximal effect. The method, boiled down: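 Using 1000 HPAF-II cells per well, we titrated compounds over 11 concentrations for 72 h at 37 degrees C/5% CO2, with bortezomib as control. Cell survival was quantified by CellTiter-Glo luminescence.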
The nature of experiment [3]: OV-SAHO Cancer Cell Toxicity qHTS against the NCATS CANVASS Library (AID 1347348). Further: nearly all actives have a fitted effect of over 55% in size. Further: potency means the concentration at half of the fitted maximal effect. The method, boiled down: as §1
On the technique in general: In qHTS, concentration-response curves come from the screen itself.

The nature of experiment [4]: U-118MG Cancer Cell Toxicity qHTS against the NCATS CANVASS Library (AID 1347351). Further: potency means the concentration at half of the fitted maximal effect. The method, boiled down: as §1
The nature of experiment [5]: HPAF-II 24hr Apoptosis Induction qHTS against the NCATS CANVASS Library (AID 1347356). The method, boiled down:
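Using an 11-point qHTS format, HPAF-II cells in DMEM/10% FBS received compounds for 24 h; doxorubicin titration as control. Caspase-3/7 activity quantified by DEVD-luciferase luminescence.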

Experiment [6] in a line: HPAF-II 12hr Apoptosis Induction qHTS against the NCATS CANVASS Library (AID 1347358). The method, boiled down: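 Twelve-hour compound exposure of HPAF-II cells in DMEM with 10% FBS, then luminescent Caspase-Glo 3/7 detection after 15 min at room temperature; doxorubicin control.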
Experiment [7] in a line: HEK293 24hr Apoptosis Induction qHTS against the NCATS CANVASS Library (AID 1347359). Further: potency means the concentration at half of the fitted maximal effect. The method, boiled down:
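Caspase-3/7 activation measured as luminescence from the DEVD-based Caspase-Glo reagent, 15 min at room temperature, following 24-hour compound treatment of HEK293 cells.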

Experiment [8] is described as follows: HPAF-II 18hr Apoptosis Induction qHTS against the NCATS CANVASS Library (AID 1347360). The method, boiled down: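 HPAF-II cells at 500/well were exposed for 18 h at 37 C to an 11-point compound series. Caspase-3/7 activity was read by Caspase-Glo luminescence after 15 min at RT.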
Experiment [9] has as its target Luciferin 4-monooxygenase (Photinus pyralis) (UniProt P08659). Briefly: Firefly luciferase counterscreen qHTS: Assay Interference Panel against the NCATS CANVASS Library (AID 1347363). Further: series mostly up to about 57 µM. The method, boiled down:
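Luminescence inhibition readout: compounds (11-point qHTS) sat 15 min at room temperature with substrate mix (0.013 mM luciferin and ATP), then firefly luciferase was added and signal read 5 min later.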
For orientation: A counterscreen serves to expose hits that act by an unwanted route or on another target.

Experiment [10] in a line: qHTS for ATAD5 Agonist screened against the NCATS CANVASS Library (AID 1347367).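 Further: luciferase reporter driven by ATAD5 which rises upon DNA damage.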 The method, boiled down: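 Luciferase reporter under ATAD5 control, stably integrated in HEK293T cells (2000/well). Compounds (11 points) incubated 16 h at 37C; viability read first by CellTiter-Fluor, then luminescence reporting ATAD5 activation. MMS positive control.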
Experiment [11] can be described thus: MCF7 Cancer Cell Toxicity qHTS against the NCATS CANVASS Library (AID 1347369). Further: potency means the concentration at half of the fitted maximal effect. The method, boiled down:
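MCF7 cells (500/well) were exposed 72 h at 37 °C to compounds in an 11-point series. Viability was read as ATP content by CellTiterGlo luminescence.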

Experiment [12] is described as follows: qHTS for ATAD5 Antagonist screened against the NCATS CANVASS Library (AID 1347370). Further: nearly all actives have a fitted effect of over 65% in size. Further: potency means the concentration at half of the fitted maximal effect. The method, boiled down:
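HEK293T-ATAD5 luc reporter, 2000 cells/well; 5hr attach; cpd + 10 uM 5-FUrd; 16hr 37C, 5% CO2. Readouts: CellTiter-Fluor fluorescence (1hr), then Amplite luciferase luminescence (30min RT).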

The nature of experiment [13]: J3T Cancer Cell Toxicity qHTS against the NCATS CANVASS Library (AID 1347371). Further: potency means the concentration at half of the fitted maximal effect. The method, boiled down: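 ATP-based cytotoxicity in canine J3T cells: 72 hr exposure at 37C, 11-point titration, CellTiterGlo luminescent detection.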
Experiment [14] deals with Nuclear receptor subfamily 1 group I member 3 (Homo sapiens) (UniProt Q14994). Nature of the experiment: qHTS for Constitutive Androstane Receptor (CAR) Agonist screened against the NCATS CANVASS Library (AID 1347373).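 Further: every well also contained 1.5 µM PK11195 alongside the test compound.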 The method, boiled down:
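In an 11-point concentration series, compounds were incubated 24hr with HepG2 cells carrying hCAR and a CYP2B6-2.2kb reporter, with PK11195 at 1.5uM final. A CellTiter-Fluor viability read preceded the ONE-Glo luminescence read.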

A short description of experiment [15]: 10-beta competent E. coli microbial cell viability qHTS against the NCATS CANVASS Library (AID 1347376). Further: series mostly up to about 46 µM. The method, boiled down: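 Overnight 37C exposure of 10-beta E. coli (0.2 OD) to an 11-point concentration series; ATP-based luminescence after 20 min room-temperature reagent incubation; daunomycin as control.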
Experiment [16] is described as follows: qHTS for H2AX Agonists against the NCATS CANVASS Library (AID 1347378). Further: potency means the concentration at half of the fitted maximal effect. The method, boiled down:
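CHO-K1 cells (1000/well, overnight at 37C) exposed to compounds at several concentrations for 3 hr at 37C, 0.76% DMSO final. Lysates read by TR-FRET (phospho-H2AX S139 Eu-cryptate antibody / H2AX-d2 antibody) after 24 hr at room temperature; 665/615 nm ratio.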

Experiment [17] can be described thus: qHTS for Inflammasome Signaling Inhibitors: IL-1-beta AlphaLISA screen against the NCATS CANVASS Library (AID 1347379).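 Further: human THP-1 cells primed with LPS then triggered with ATP.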 The method, boiled down:
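THP-1, 1 hr compound pre-incubation, then LPS 250 ng/mL + ATP 1.25 mM (final); 16 hr total with compound; IL-1B AlphaLISA, ex 680/em 615 nm; 11-point qHTS, up to 57.5 uM final.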

A short description of experiment [18]: Cytotoxicity qHTS for assessment of Hepg2 cells membrane integrity screened against the NCATS CANVASS Library (AID 1347387). The method, boiled down: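 Membrane damage in HepG2 monolayers was estimated from released LDH, measured with CytoTox-ONE (ex 560/em 590 nm), after 5 hr treatment across 0.59 nM - 46 uM final.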
A short description of experiment [19]: Vero-766 cells viability qHTS against the NCATS CANVASS Library: Counterscreen for Zika virus inhibition assay (AID 1347394). Further: nearly all actives have a fitted effect of over 60% in size. Further: potency means the concentration at half of the fitted maximal effect. The method, boiled down:
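Vero 766 cells (1000/well), without Zika virus, were exposed to compounds for 72 h at 37C. Viability was measured by CellTiter Glo luminescence. Media-only wells served as 100% inhibition.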

Experiment [20] in a line: Viability qHTS for inhibitors of the SERCaMP assay screened against the NCATS CANVASS Library (AID 1347400). Further: nearly all actives have a fitted effect of over 70% in size. Further: potency means the concentration at half of the fitted maximal effect. The method, boiled down: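 Measures loss of viability in SERCaMP reporter SH-SY5Y cells treated for 48 h with compounds; luminescent ATP detection by CellTiter-Glo.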

Structures are written as SMILES. Records with an inconclusive call do not appear. The source made the active and inactive calls. The call rests on the fitted dose curve; in most records, active means well fitted curve in the direction sought with a large enough effect; inconclusive means small, poorly fitted or top-dose-only effect, or another doubt; inactive means no such curve, though single readings can be large; an effect the other way counts as inactive or inconclusive.

Sequence of Luciferin 4-monooxygenase (Photinus pyralis) (P08659 whole entry, looked up): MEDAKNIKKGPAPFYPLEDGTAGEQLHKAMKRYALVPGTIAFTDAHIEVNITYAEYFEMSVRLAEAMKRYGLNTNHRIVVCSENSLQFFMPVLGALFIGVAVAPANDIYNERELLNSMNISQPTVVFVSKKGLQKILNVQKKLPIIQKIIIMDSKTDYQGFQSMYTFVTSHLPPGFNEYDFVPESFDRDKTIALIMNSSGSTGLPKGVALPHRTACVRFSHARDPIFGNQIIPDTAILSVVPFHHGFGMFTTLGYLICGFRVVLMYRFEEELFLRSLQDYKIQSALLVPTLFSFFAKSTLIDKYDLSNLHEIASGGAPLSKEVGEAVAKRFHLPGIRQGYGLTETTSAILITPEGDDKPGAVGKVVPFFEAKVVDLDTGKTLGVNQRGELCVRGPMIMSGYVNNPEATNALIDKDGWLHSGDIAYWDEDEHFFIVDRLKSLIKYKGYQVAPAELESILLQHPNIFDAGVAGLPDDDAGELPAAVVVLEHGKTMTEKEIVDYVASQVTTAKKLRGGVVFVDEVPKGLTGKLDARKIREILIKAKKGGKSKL
Sequence of Nuclear receptor subfamily 1 group I member 3 (Homo sapiens) (Q14994 whole entry, looked up): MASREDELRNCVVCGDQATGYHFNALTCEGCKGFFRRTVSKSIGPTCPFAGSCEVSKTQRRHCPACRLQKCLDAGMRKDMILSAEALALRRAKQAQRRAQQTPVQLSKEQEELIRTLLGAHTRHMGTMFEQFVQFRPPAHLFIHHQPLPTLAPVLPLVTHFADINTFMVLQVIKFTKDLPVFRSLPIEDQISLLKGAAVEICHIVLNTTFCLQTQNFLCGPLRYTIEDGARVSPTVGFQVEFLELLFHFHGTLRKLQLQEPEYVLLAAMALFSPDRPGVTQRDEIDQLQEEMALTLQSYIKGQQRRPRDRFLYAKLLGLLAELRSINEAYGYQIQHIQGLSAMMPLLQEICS

`CC1C(=O)C23CCC1C[C@]21O[C@@H]2C(C)(C)C=CC(=O)[C@@]23COC1=O` (stereo not given in full): the Potency result in experiment [1], in experiment [2], in experiment [3], in [4], in [6] and in [7] was “inactive” each time. In addition, the Potency entry in experiment [8], in [9], in [10], in experiment [11], in [12] and in experiment [13] was “inactive” each time. Also, the Potency result in experiment [16], in experiment [17], in [19] and in experiment [20] was “inactive” each time. In addition, the compound was called inactive in [5], in [14], in experiment [15] and in [18].
With `C[C@]12CC[C@]3(C1)[C@H](CC2=O)CC(OC(=O)c1ccccc1)[C@H]1[C@@](CO)(C(=O)O)CCC[C@@]13C` (stereo not given in full), the Potency entry in experiment [1], in experiment [2], in experiment [3], in [4], in [6] and in experiment [7] was “inactive” in each case. In addition, the Potency entry in experiment [8], in [9], in experiment [10], in [11], in experiment [12] and in experiment [13] was “inactive” in each case. The Potency entry in experiment [16], in experiment [17], in experiment [19] and in experiment [20] was “inactive” throughout. In addition, the compound was classed as inactive in [5], in experiment [14], in [15] and in experiment [18].
On to `O=C(O)[C@@]12COC3(O)C1CCN1CC[C@H]3[C@@H]1c1c2[nH]c2ccccc12`, for which the Potency result in experiment [1], in [2], in experiment [3], in experiment [4], in experiment [6] and in [7] was “inactive” in each case. Also, the Potency entry in experiment [8], in experiment [9], in experiment [10], in experiment [11], in experiment [12] and in [13] was “inactive” each time. For the same compound, the Potency result in [16], in [17], in experiment [19] and in experiment [20] was “inactive” throughout. The result in experiment [5], in experiment [14], in [15] and in experiment [18] was inactive.
For `CC(=O)NC[C@@H]1O[C@H](CC/C=C(C)/C(C)=C/C=O)[C@H](C)C[C@H]1O`, the Potency result in [1], in experiment [2], in experiment [3], in experiment [4], in [6] and in experiment [7] was “inactive” throughout. Also, the Potency entry in experiment [8], in [9], in experiment [10], in experiment [11], in experiment [12] and in experiment [13] was “inactive” each time. Also, the Potency entry in [16], in experiment [17] and in experiment [19] was “inactive” throughout. Also, the result in experiment [5], in experiment [14], in experiment [15] and in experiment [18] was inactive.
As to `CCCCCCCCCCCCCCCC(=O)OC/C=C(\C)CCCC(C)CC(C)C(C)C` (stereo not given), the Potency entry in experiment [1], in [3], in [4], in [6], in experiment [7] and in experiment [8] was “inactive” in each case. The Potency result in experiment [9], in experiment [10], in experiment [11], in experiment [12], in experiment [13] and in experiment [16] was “inactive” throughout. Moreover, the Potency result in experiment [17], in [19] and in experiment [20] was “inactive” throughout. Also, the Potency in [2] was 0.298 µM (active). Further, the result in experiment [5], in experiment [14], in experiment [15] and in [18] was inactive.
As for `C=CC(=C)CC[C@]1(C)[C@H]2C[C@H](OC(=O)C(C)CC)C=C3[C@H](OC(C)=O)O[C@H](OC(C)=O)[C@@]32[C@H](OC)C[C@@H]1C` (stereo not given in full), the Potency was 2.17 µM (active) in experiment [1]; 3.43 µM (active) in [2]; 2.73 µM (active) in experiment [3]; 3.43 µM (active) in [4]; 9.59 µM (active) in experiment [7]; 12.1 µM (active) in [11]. The Potency is 10.8 µM (active) in [12]; 4.81 µM (active) in [13]; 19.9 µM (active) in experiment [16]; 7.03 µM (active) in experiment [17]; 6.8 µM (active) in experiment [19]; 2.21 µM (active) in [20]. Further, the Potency result in experiment [9] and in experiment [10] was “inactive” throughout. In addition, the outcome in [14] and in [15] was inactive.
